Here are results for 76 molecules from PubChem BioAssay (NCI).

Values joined by “and” are separate entries in the source; they are usually repeats but may differ in a detail not shown here. Identical values can stand only once. About 83,000 compounds went through this panel and 20% of them were active in at least one assay; those are over-represented in the sample as a whole.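 For each line, cells grew in 96-well plates with the test compound present at a single concentration for 48 hours.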 Values without a mark were called inactive. Active and inactive are the calls of the source. How the source made its calls: active means growth percent below 10; inactive means the rest.

The test system of this assay is HL-60(TB) leukemia. Description: NCI-60 one-dose screen, 48 h (100 = growth as untreated, 0 = no growth, -100 = all killed). Conditions: 10 µM unless noted.

With `Cc1ccc(-c2cc3nc(C(Cl)Cl)nc(-c4ccco4)n3n2)cc1`, the growth is -11.9% (active).
With `COc1ccc(/C=C/C(=O)c2nnn(-c3ccc(C(=O)O)cc3)c2C)cc1OC`, the growth is 83.2%.
On to `COc1cc(-c2nn(C(C)(C)C)cc2-c2ccnc(NCCCNS(=O)(=O)c3ccccc3)n2)ccc1Cl`, for which the growth is 103%.
Consider `Cc1occc1-c1nc2s/c(=C\c3cn(-c4ccccc4)nc3-c3ccccc3)c(=O)n2n1`, for which the growth is 102%.
In the case of `COC(=O)c1c(C(=O)OC)c2n(CC(=O)Nc3cccc4cccnc34)c3ccccc3n2c1C(=O)c1ccc(C)cc1`, the growth is 99.2%.
For `O=C1C(c2ccccc2)=C(N2CCc3ccccc32)OC1(Cl)Cl`, the growth was -14.6% (active).
Then `COc1cc(C2N=C(NNc3ccccc3)NC(C)=C2C(C)=O)ccc1O` (stereo unspecified), with 92.3%; and `Cc1ccc(NC(=O)c2ccc(CN3CCN(C)CC3)cc2)cc1Oc1ccc(-c2[nH]nc3ncnc(N)c23)cc1`, with 126%; and `CCNC(=O)N1CCc2cc(OC)c(OCCc3ccc(OC)c(N)c3)cc2C1c1ccc(C)cc1C` (stereo unspecified), with 16.5%.
For `O=C(CN1CCN(c2cc(=O)n(-c3ccccc3)c3ccccc23)CC1)Nc1ccc([N+](=O)[O-])cc1`, the growth was 85%.
As for `O=C(CSc1nnc(-c2ccc(Cl)cc2)n1-c1ccccc1)Nc1ccc(F)cc1`, the figure is 95.3%; as for `COc1cc(/C=C/C(=O)c2cc(OC)c(OC)c(OC)c2)ccc1OCc1ccc(F)cc1`, 9.93% (active); as for `CC(C)(C)Nc1nc2c(OCCc3ccccc3)cccn2c1-c1cccc(F)c1`, -30.2% (active).
With `O=c1c2cc(-c3ccc(F)cc3F)ccc2n(Nc2ccccc2)c(=O)n1-c1cccc(C(F)(F)F)c1`, the growth is -45.5% (active).
As for `COc1cc(C(=O)c2cc(C(C)=O)c3c(C)cccn23)cc(OC)c1OC`, the growth is 88.9%.
For the molecule `CN1CCN(Cc2ccc(NC(=O)c3cncc(C#Cc4cnc5ccc(N6CCSCC6)nn45)c3)cc2C(F)(F)F)CC1`, the growth is -41.6% (active).
Then `Clc1cccc(/C=N/Nc2nc(N/N=C/c3cccc(Cl)c3Cl)nc(N3CCCCC3)n2)c1Cl`, with 106%; and `Cc1nn(-c2ccccc2)c2ncnc(N/N=C/c3ccccc3)c12`, with 91.5%; and `COc1ccc2[nH]cc(-c3nn4cc(-c5ccncc5)nc4s3)c2c1`, with 54.9%.
As for `CN1C(=O)N(C)C2C1NN=c1s/c(=C\c3ccccn3)c(=O)n12` (stereo unspecified), the growth is 101%.
Consider `CNC(=O)Nc1ccc(Nc2cc(-c3ccc(-n4cccn4)cc3)[nH]n2)c(C)c1`, for which the growth was 92.7%.
As for `COc1ccc(-c2csc(N/N=C/c3c(-c4ccc(S(C)(=O)=O)cc4)nc4ccccn34)n2)cc1`, the growth is 103%.
As for `N#C/C(=C\c1cccc2c1OCO2)C(=O)Nc1sc2c(c1C#N)CCCC2`, the growth was 105%.
Take `CC1=NC2=NN3C(=NN2C(c2ccccc2)=C1)N=NC(c1ccc(Br)cc1)=C3c1ccc(Br)cc1`: the growth was 115%.
On to `COc1ccc(Oc2ccc(C3CC(c4cc(OC)c(OC)c(OC)c4)=NN3C(C)=O)cc2)cc1` (stereo unspecified), for which the growth was -14.9% (active).
For the molecule `COc1ccccc1N1CCN(C2=NN=C(c3cccc(Cl)c3)c3ccccc3C2)CC1`, the growth is -55.5% (active).
As for `CCOC(=O)c1c(NCC(=O)Nc2cccc([N+](=O)[O-])c2)sc(C(C)=O)c1C`, the growth was -18.4% (active).
As for `O=C1[C@H]2Cc3c([nH]c4ccccc34)[C@H](c3ccc(Br)cc3)N2C(=O)CN1C1CCN(CC2CCCCC2)CC1`, the figure is 56.9%; as for `N#C/C(=C\c1ccc(-c2ccc(F)cc2)o1)C(=O)Nc1ncc(Cc2ccc(Cl)cc2Cl)s1`, 22.5%.
For `c1ccc(-c2c(-c3ccccc3)[n+](Cc3ccc4ccccc4c3)c(-c3ccccc3)n2Cc2ccc3ccccc3c2)cc1`, the growth is -59.9% (active).
Regarding `OC1CCN(CCCOc2c3ccccc3nc3c2oc2ccccc23)CC1`, the growth is 6.8% (active).
As for `O=S(=O)(Nc1cc(Cl)c(F)c(Cl)c1)c1ccc(-c2cnc(C3CC3)o2)cc1`, the growth is 14.1%.
As for `Cc1[nH]c(C(=O)Nc2ccc(C(=O)NCC3CCNCC3)cc2OC(C)C)c(Cl)c1Cl`, the growth is 73.1%.
As for `COc1ccc(CCN2C(=O)/C(=C/c3nc(CO)cs3)SC2=S)cc1`, the growth is 59.4%.
Then `COc1ccc(-c2nc(SCC(C)C)nc(N/N=C\c3cccc([N+](=O)[O-])c3)c2C#N)cc1`, with 85.1%; and `Clc1cccc(/C=N/Nc2nc(N/N=C/c3cccc(Cl)c3)nc(N3CCCCC3)n2)c1`, with 97%; and `CC(C)NC(=O)c1cc(-c2ccc(NC(=O)Nc3ccc(F)cc3)cc2)nc2cccnc12`, with 105%.
Turning to `CCO/C=N/C1=C(C#N)C(c2ccc(Cl)cc2)c2sc3c(CC)cccc3c2O1` (stereo unspecified), the growth is -0.966% (active).
Turning to `Cc1[nH]c(C(=O)Nc2ccccc2OCc2cccc(C(=O)NC3CCNC3)c2)c(Cl)c1Cl` (stereo unspecified), the growth is 71.4%.
`O=S(=O)(Nc1ccc2c(c1)OCO2)c1ccc(-c2cnc(C3CC3)o2)cc1`: the growth was 3.52% (active).
As for `CC(=O)c1ccc(Nc2nc(SCC(C)C)nc(-c3ccc(F)cc3)c2C#N)cc1`, the figure is 103%; as for `CCNC(=O)Oc1ccc(/C(=C(/C)c2ccccc2)c2ccc(OCCN3CCCCCC3)cc2)cc1`, -19.2% (active); as for `COc1ccc(C(C)=C(c2ccc(OCCN(C)C)cc2)c2ccc(OCCN(C)C)cc2)cc1`, -63.3% (active).
As to `CCc1cc(OC(=O)N2CCC(N3CCCCC3)CC2)ccc1Nc1cc(-c2ccc(-n3cccn3)cc2)[nH]n1`, the growth is 62.5%.
For `COc1ccc(C(=O)c2c(N)c(C#N)cn2-c2cccc(OC)c2)cc1`, the growth is 3.83% (active).
Take `CCN(CC)c1ccc(C=O)c(OCc2cn(CC(=O)Nc3ccc(Cl)cc3)nn2)c1`: the growth is 69.7%.
In the case of `CC1=C(C)C(=O)C(Nc2cccc(C(=O)OC(C)(C)C)c2)=C(Cl)C1=O`, the growth is 68%.
Then `Cc1cc(C)n(C(=O)c2sc(=S)n(-c3ccccc3)c2N=Nc2c(N)n[nH]c2N)n1`, with 110%; and `N/C(=N\OC(=O)CSc1nc2ccccc2s1)c1ccc2ccccc2c1`, with 105%; and `IP(CCCSc1n(Cc2ccc3ccccc3c2)c(-c2ccccc2)c(-c2ccccc2)[n+]1Cc1ccc2ccccc2c1)(c1ccccc1)(c1ccccc1)c1ccccc1`, with -29.1% (active).
As for `COc1cc(Cn2cc3c(c2)-c2onc(CN4CCCC4)c2CC3)cc(OC)c1OC`, the growth is 99%.
Consider `Nn1c(N/N=C/c2nc3ccccc3s2)n[nH]c1=S`, for which the growth was 136%.
As for `Cn1ccnc1C(=O)/C=C/c1ccc(NC(=O)Nc2ccc(Cl)cc2)cc1`, the figure is 44.2%; as for `Nc1ccc(Nc2ncnc3sc4c(c23)CCN(Cc2ccccc2)C4)cc1`, 102%; as for `C/C(=C(/C)C1CC1CCNC1CCC(NC(=O)OC(C)(C)C)CC1)c1ccccc1` (stereo unspecified), 56.6%.
For `C=CCn1c(SCC(=O)Nc2ccc(C(=O)/C=C/c3ccc(Br)cc3)cc2)nnc1-c1c[nH]c2ccccc12`, the growth is 84.3%.
On to `Cc1ccc(CNS(=O)(=O)/N=C2\NC(=O)NC2=C(Cl)Cl)cc1`, for which the growth is 28.6%.
As for `COc1ccc(-c2cc(-c3cccc4ccccc34)n3c(n2)nc2ccccc23)cc1`, the figure is -0.785% (active).
As for `CC(C)(C)Nc1nc2c(OCCc3ccccc3)cccn2c1-c1cccc(Oc2ccccc2)c1`, the figure is 0.841% (active); as for `CC(Nc1ncnc2ccc(-c3cnc4cnccn34)cc12)c1ccccc1` (stereo unspecified), 52.4%.
With `COc1ccc(-c2c3c(cn2Cc2cccc(OC)c2)-c2oncc2CCC3)cc1`, the growth is 100%.
As for `COc1ccc(C(=O)/C=C/c2ccc(Oc3nc(NCCO)nc(N4CCOCC4)n3)c(OC)c2)cc1`, the figure is 15.5%.
On to `Cc1cc2nc(C(Cl)Cl)nc(-c3ccco3)n2n1`, for which the growth is -4.98% (active).
Turning to `NS(=O)(=O)c1ccc(Nc2nc(N/N=C/c3ccc(C(F)(F)F)cc3)nc(Nc3ccccc3)n2)cc1`, the growth is 48.9%.
Then `O=C(/C=C/c1cccc(F)c1)c1cccc(OCCCOc2cccc(C(=O)/C=C/c3cccc(F)c3)c2)c1`, with 68.3%; and `COc1cc(C(=O)C[n+]2ccc3ccccc3c2)cc(OC)c1OC`, with 92.7%.
For `CCCCCCCCCC(=O)NC(C)(C)C(=O)N1CCC[C@H]1C(=O)N[C@@H](CC(C)C)C(=O)N[C@@](C)(CC)C(=O)N[C@@H](CCC(N)=O)C(=O)N[C@H](CCC(N)=O)C(=O)NC(C)(C)C(=O)NC(C)(C)C(=O)N[C@@H](CCC(N)=O)C(=O)N[C@H](CC(C)C)C(=O)N[C@H](CO)CC(C)C`, the growth was -76.7% (active) and -39.4% (active).
Take `O=C(CCCCCCNC(=O)C(O)(O)C(F)(F)F)Nc1nc2ccccc2s1`: the growth is 11.3%.
On to `Cc1ccc(NC(=O)c2ccc(CN3CCOCC3)c(C(F)(F)F)c2)cc1Oc1ccc(-c2[nH]nc3ncnc(N)c23)cc1`, for which the growth is 80.9%.
In the case of `CCNC(=O)N1CCc2cc(OC)c(OCCc3ccc(OC)c(N)c3)cc2C1c1cc(C)c(C)cc1C` (stereo unspecified), the growth was 22.1%.
With `Cc1ccc(NC(=O)Nc2nc3ccc([N+](=O)[O-])cc3s2)cc1`, the growth is -17.2% (active).
`CCN(CC)CCCC(C)NCC(=O)NC(c1ccc2c(c1)OCO2)c1cc(Cl)c2cccnc2c1O` (stereo unspecified): the growth is 7.29% (active).
`CNC(=O)c1c(NC(=O)c2ccccc2C(F)(F)F)sc2c1CCC(=O)C2`: the growth is -10.5% (active).
Take `O=C(Cn1c(-c2ccccc2)nc2cc(Cl)c(Cl)cc21)N=Nc1c(O)[nH]c2ccc(Cl)cc12`: the growth is 92.1%.
As for `CS(=O)(=O)Nc1cc(-c2ccc3ncc(C#N)c(N[C@H](CO)c4ccccc4)c3c2)cnc1Cl`, the figure is 25%.
Take `N#Cc1c(NC(=O)c2ccc(F)c(Cl)c2)sc2c1CCC(=O)C2`: the growth is -14.5% (active).
